Measured values reported in the supplement of paper PMC6522484.
± gives the standard deviation of the averaged measurements.

How the values were obtained:
[1] = test system: DLD1; test: cell viability (CellTiter-Glo) relative to plate median (fraction of plate median); higher = more viable cells; conditions: 5 µM; treatment time 24 h; reporter: 7TFP
Method in brief: (§1)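 On parallel plates, a Tecan F500 reader recorded either firefly luciferase or CellTiterGlo luminescence. The plates held colorectal cancer cells stably transduced with lentiviral TCF/Wnt firefly luciferase reporters (7TFP or TCF4/Wnt), seeded in 384-well format and treated 24 h later with library compounds at a final 5 µM for 24 h. Per-well signals were normalised to the plate median (webcellHTS2, additive, no log transformation), and two independent replicates were averaged.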

[2] = test system: HCT116; test: as above; conditions: 5 µM; treatment time 24 h; reporter: TCF4/Wnt
Method in brief: as §1

[3] = test system: SW480; test: as above; conditions: 5 µM; treatment time 24 h; reporter: 7TFP
Method in brief: as §1

[4] = test system: DLD1; test: TCF/Wnt firefly luciferase reporter signal relative to plate median (fraction of plate median); higher = higher Wnt reporter signal; conditions: 5 µM; treatment time 24 h; reporter: 7TFP
Method in brief: as §1

[5] = test system: SW480; test: as above; conditions: 5 µM; treatment time 24 h; reporter: 7TFP
Method in brief: as §1

Structure (SMILES)	cell viability [1]	cell viability [2]	cell viability [3]	TCF/Wnt firefly luciferase reporter signal [4]	TCF/Wnt firefly luciferase reporter signal [5]
COc1cccc2c1C(=O)c1c(O)c3c(c(O)c1C2=O)C[C@@](O)(C(=O)CO)C[C@@H]3O[C@H]1C[C@H](N)[C@@H](O)[C@H](C)O1	1.03 ± 0.028	0.589 ± 0.19	1.11 ± 0.13	1.16 ± 0.014	0.727 ± 0.082
O=c1c2cc(O)c(O)cc2oc2cc(O)c([C@@H]3O[C@H](CO)[C@@H](O)[C@H](O)[C@H]3O)c(O)c12	1.09 ± 0.13	1.045 ± 0.0071	1.05 ± 0.035	0.988 ± 0.06	0.957 ± 0.061
CC[C@H]1OC(=O)C[C@@H](O)[C@H](C)[C@@H](O[C@@H]2O[C@H](C)[C@@H](O[C@H]3C[C@@](C)(O)[C@@H](O)[C@H](C)O3)[C@H](N(C)C)[C@H]2O)[C@@H](CC=O)C[C@@H](C)C(=O)/C=C/C(C)=C/[C@@H]1CO[C@@H]1O[C@H](C)[C@@H](O)[C@@H](OC)[C@H]1OC	0.947 ± 0.046	1.08 ± 0.021	1.07 ± 0.021	1.1 ± 0.099	1.035 ± 0.0071
CN1CCc2cccc3c2[C@H]1Cc1ccc(O)c(O)c1-3	0.957 ± 0.06	1.04 ± 0.088	0.992 ± 0.025	1.1 ± 0.057	0.978 ± 0.088
C[C@@H]1C[C@H]2[C@@H]3CCC4=CC(=O)C=C[C@]4(C)[C@@]3(F)[C@@H](O)C[C@]2(C)[C@@]1(O)C(=O)COP(=O)(O)O	1.03 ± 0.052	1.02 ± 0.075	1.01 ± 0.093	0.954 ± 0.065	0.906 ± 0.0014
Oc1c(I)cc(I)c2cccnc12	0.992 ± 0.11	0.931 ± 0.035	0.939 ± 0.016	0.928 ± 0.026	0.984 ± 0.14
CC(=O)Nc1ccccc1	0.977 ± 0.02	0.97 ± 0.043	0.966 ± 0.0042	1.05 ± 0.11	0.975 ± 0.028
COc1ccc(/C=C/C(=O)c2ccc(O)cc2O)cc1	0.938 ± 0.088	0.947 ± 0.065	1.035 ± 0.0071	1.085 ± 0.0071	0.794 ± 0.054
Cc1cc(O)c2c(c1)C(=O)c1cccc(O)c1C2=O	0.921 ± 0.04	1.07 ± 0.21	0.936 ± 0.013	0.893 ± 0.15	0.934 ± 0.042
NS(=O)(=O)c1cc2c(cc1Cl)N=CNS2(=O)=O	0.965 ± 0.093	0.973 ± 0.081	0.891 ± 0.018	0.828 ± 0.18	0.984 ± 0.011
CC(C)=CCc1c(O)cc(C)oc1=O	1.05 ± 0.17	1.07 ± 0.12	1.055 ± 0.0071	1.06 ± 0.1	1.03 ± 0.071
CCCCCCc1ccc(O)cc1O	1.04 ± 0.061	1.14 ± 0.021	1.07	1.09 ± 0.014	1 ± 0.11
CC(C)[C@H](NC(=O)[C@@H]1CCCN1)C(=O)N1CCNC(=O)C1=O [Prolyl-valyl-diketopiperazine]	1.04 ± 0.12	1.14 ± 0.092	1.07 ± 0.05	0.919 ± 0.013	0.962 ± 0.021
CCCCCCCCCCC[C@@H](C[C@@H]1OC(=O)[C@H]1CCCCCC)OC(=O)[C@H](CC(C)C)NC=O	0.83 ± 0.15	1.03 ± 0.12	0.972 ± 0.018	1.01 ± 0.13	0.933 ± 0.023
COc1ccc(-c2cc(=O)c3c(O)cc(O[C@H]4O[C@H](CO[C@@H]5O[C@@H](C)[C@H](O)[C@@H](O)[C@H]5O)[C@@H](O)[C@H](O)[C@H]4O)cc3o2)cc1	0.995 ± 0.079	0.88 ± 0.1	0.979 ± 0.059	1.02 ± 0.029	0.9475 ± 0.00071
CN(C(=O)C(Cl)Cl)c1ccc(OC(=O)c2ccco2)cc1	0.95 ± 0.0014	0.879 ± 0.2	1.03 ± 0.021	0.833 ± 0.14	0.934 ± 0.043
CN(C)CCOc1ccc(/C(=C(/CCCl)c2ccccc2)c2ccccc2)cc1	0.947 ± 0.034	1.02 ± 0.062	0.977 ± 0.047	0.962 ± 0.12	1.05 ± 0.073
Nc1nc(=O)c2c([nH]1)NCC(CNc1ccc(C(=O)N[C@@H](CCC(=O)O)C(=O)O)cc1)N2C=O (stereo not given in full)	1 ± 0.085	1.03	1.01 ± 0.019	1.02 ± 0.12	1.01 ± 0.028
CC(=O)O[C@@H]1C[C@H]2C(C)(C)C(=O)C=C[C@]2(C)[C@H]2CC[C@@]3(C)[C@H](c4ccoc4)OC(=O)[C@H]4O[C@]43[C@@]21C	1.01 ± 0.025	1.07 ± 0.042	0.97 ± 0.018	1.19 ± 0.05	1.11 ± 0.028
COc1cc(-c2oc3cc(O)ccc3c(=O)c2O)ccc1O	1.03 ± 0.014	1.12 ± 0.078	1.055 ± 0.0071	1 ± 0.098	1.07 ± 0.035
CC(C)=CCOc1cc2oc(=O)ccc2cc1O	1.08 ± 0.014	1.19 ± 0.11	1.04 ± 0.028	1.005 ± 0.0071	1.07 ± 0.064
CC(=O)N[C@@H](CC(=O)N[C@@H](CCC(=O)O)C(=O)O)C(=O)O	1.01 ± 0.014	1.055 ± 0.0071	0.925 ± 0.011	0.958 ± 0.088	0.988 ± 0.032
COC(=O)Nc1nc2cc(Sc3ccccc3)ccc2[nH]1	1.01 ± 0.014	1.03	1.03 ± 0.05	0.99 ± 0.071	0.995 ± 0.05
CC(=O)c1oc2cc3[nH]c(=O)cc(C)c3cc2c1C [2-Acetyl-3,5-dimethylfuro[3,2-g]quinolin-7-one (VFT-05)]	0.8435 ± 0.0035	0.998 ± 0.059	0.885 ± 0.0092	0.8825 ± 0.0035	0.979 ± 0.072
CS(=O)(=O)Nc1ccc([N+](=O)[O-])cc1Oc1ccccc1	1.02 ± 0.021	0.967 ± 0.089	0.978 ± 0.018	1.01 ± 0.022	0.981 ± 0.028
C#C[C@]1(OC(C)=O)CC[C@H]2[C@@H]3CCC4=CC(=NO)CC[C@@H]4[C@H]3CC[C@@]21CC (mixture of isomers)	1 ± 0.057	1.025 ± 0.0071	0.98 ± 0.025	1.055 ± 0.0071	0.97 ± 0.04
CCOC(=O)[C@@](C)(N)Cc1ccc(O)c(O)c1	1 ± 0.025	0.93 ± 0.098	0.979 ± 0.044	1.1 ± 0.12	1.07 ± 0.064
